Where “and” joins values, the source holds several entries; their conditions need not be identical. Equal entries are not always repeated. Records with an inconclusive call do not appear. Some compounds were tested as several samples or in several runs, with calls that do not always agree. Calls of active or inactive are those of the source. Unless noted, calls come from the whole dose curve; as a rule, active = well fitted curve in the direction sought with a large enough effect in the repeat runs; inconclusive = weak or mixed curves; inactive = no such curve, though single readings can be large; an effect the other way counts as inactive or inconclusive.
Legend:
[1] = qHTS assay to identify small molecule antagonists of the thyroid receptor (TR) signaling pathway (AID 743065); conditions: GH3.TRE-Luc, T3-stimulated luciferase inhibition, 23.5 h; series mostly up to 70.3 µM; note: nearly all actives have a fitted effect of over 55% in size
Summary of the method: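 GH3.TRE-Luc rat pituitary cells (two TREs driving luciferase) were dosed with compound, then stimulated with 1 nM T3 (final) for 23.5 h at 37 C. ONE-Glo luminescence was the read-out, with CellTiter-Fluor fluorescence as the cytotoxicity counter-screen.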

[2] = system: thyroid hormone receptor (rat, GH3 cells); assay: qHTS assay to identify small molecule agonists of the thyroid receptor (TR) signaling pathway (AID 743066; calls by dose curve); conditions: GH3.TRE-Luc cells, TR agonist luciferase, 24 h; series mostly up to 83.9 µM
[3] = target: Estrogen receptor (Homo sapiens) (UniProt P03372); assay: qHTS assay to identify small molecule antagonists of the estrogen receptor alpha (ER-alpha) signaling pathway (AID 743069; active = well fitted curve in the direction sought with a large enough effect in the signal ratio in the repeat runs, not every such curve was filed as active; the % refers to the signal ratio); conditions: HEK293 ER-alpha-UAS-bla, beta-lactamase ratio, antagonist mode; series mostly up to 69.4 µM
Estrogen receptor (Homo sapiens), sequence (P03372 whole entry, looked up): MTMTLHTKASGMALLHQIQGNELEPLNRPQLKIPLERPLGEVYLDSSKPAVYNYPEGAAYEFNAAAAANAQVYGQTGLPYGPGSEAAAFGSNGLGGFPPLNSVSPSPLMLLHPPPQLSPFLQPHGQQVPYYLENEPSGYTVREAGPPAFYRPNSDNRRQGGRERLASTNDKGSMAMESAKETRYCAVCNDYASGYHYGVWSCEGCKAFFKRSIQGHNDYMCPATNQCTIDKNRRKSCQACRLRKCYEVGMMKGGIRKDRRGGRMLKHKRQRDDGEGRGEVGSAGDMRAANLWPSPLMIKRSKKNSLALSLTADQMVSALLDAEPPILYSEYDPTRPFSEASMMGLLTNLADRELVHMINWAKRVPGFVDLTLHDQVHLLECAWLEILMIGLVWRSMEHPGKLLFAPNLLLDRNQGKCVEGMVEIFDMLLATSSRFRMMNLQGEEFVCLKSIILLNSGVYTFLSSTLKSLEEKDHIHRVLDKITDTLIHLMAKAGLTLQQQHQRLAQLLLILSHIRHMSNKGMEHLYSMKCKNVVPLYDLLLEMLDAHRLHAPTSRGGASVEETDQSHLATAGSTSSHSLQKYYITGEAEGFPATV
Summary of the method: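 In this cell-based reporter format, GripTite HEK293 cells harbouring ER-alpha-UAS-bla were grown overnight with 2% charcoal-stripped FBS, dosed with DMSO-dissolved compounds, then challenged with 17beta-estradiol. After 18 hr at 37C, beta-lactamase activity was detected by FRET fluorescence.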

[4] = qHTS assay to identify small molecule antagonists of the estrogen receptor alpha (ER-alpha) signaling pathway - cell viability counter screen (AID 743074; calls by dose curve; note: nearly all actives have a fitted effect of over 45% in size); conditions: ERalpha-bla HEK293 viability, CellTiter-Glo luminescence, 18 h; series mostly up to 69.4 µM
[5] = target: Estrogen receptor (Homo sapiens) (UniProt P03372); assay: qHTS assay to identify small molecule agonists of the estrogen receptor alpha (ER-alpha) signaling pathway (AID 743075; calls by dose curve); conditions: HEK293 ER-alpha-UAS-bla, beta-lactamase FRET ratio, 18 h; series mostly up to 70.1 µM
[6] = target: Estrogen receptor (Homo sapiens) (UniProt P03372); assay: qHTS assay to identify small molecule agonists of the estrogen receptor alpha (ER-alpha) signaling pathway using the BG1 cell line (AID 743079); conditions: BG1Luc4E2 cells, ERE-luciferase agonist, 22 h; series mostly up to 70.3 µM; note: nearly all actives have a fitted effect of over 20% in size; note: potency is the fitted concentration of half-maximal effect
[7] = qHTS assay to identify small molecule antagonists of the estrogen receptor alpha (ER-alpha) signaling pathway using the BG1 cell line (AID 743080; calls by dose curve;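 note: BG1 cells stimulated with 17beta-estradiol alongside compound; nearly all actives have a fitted effect of over 25% in size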); conditions: BG1Luc4E2 ERE-luciferase antagonist mode, luminescence; series mostly up to 70.3 µM
Summary of the method: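 Seeding, 24 h rest, compound transfer from DMSO, 17beta-estradiol addition, 21.5 h incubation, CellTiter-Fluor (30 min, 37 C), then ONE-Glo (30 min, room temperature): this sequence was run on BG1-Luc-4E2 reporter cells.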

[8] = qHTS assay to identify small molecule antagonists of the estrogen receptor alpha (ER-alpha) signaling pathway using the BG1 cell line - cell viability counter screen (AID 743081); conditions: BG1Luc4E2 viability, CellTiter-Fluor, 22 h; series mostly up to 70.3 µM;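 note: compound given together with 17beta-estradiol as the ER stimulus; nearly all actives have a fitted effect of over 45% in size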
[9] = target: Aromatase (Homo sapiens) (UniProt P11511); assay: qHTS assay to identify aromatase inhibitors (AID 743083); conditions: MCF-7 aro ERE, testosterone-driven ERE luciferase, 24 h; series mostly up to 70.3 µM; note: nearly all actives have a fitted effect of over 55% in size
Aromatase (Homo sapiens), sequence (P11511 whole entry, looked up): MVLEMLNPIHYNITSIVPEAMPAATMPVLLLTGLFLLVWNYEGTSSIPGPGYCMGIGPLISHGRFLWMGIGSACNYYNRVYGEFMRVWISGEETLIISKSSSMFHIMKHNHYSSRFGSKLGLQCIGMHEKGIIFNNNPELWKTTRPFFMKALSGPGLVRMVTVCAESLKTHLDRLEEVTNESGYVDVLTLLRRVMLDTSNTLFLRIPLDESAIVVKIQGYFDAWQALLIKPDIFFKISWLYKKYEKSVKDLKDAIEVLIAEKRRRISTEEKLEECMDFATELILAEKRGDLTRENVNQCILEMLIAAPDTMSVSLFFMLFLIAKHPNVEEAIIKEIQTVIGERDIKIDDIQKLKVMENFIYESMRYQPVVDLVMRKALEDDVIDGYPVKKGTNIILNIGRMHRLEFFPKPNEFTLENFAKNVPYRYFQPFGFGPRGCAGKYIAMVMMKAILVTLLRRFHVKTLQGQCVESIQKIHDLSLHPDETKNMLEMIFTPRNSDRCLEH

[10] = qHTS assay to identify aromatase inhibitors - cell viability counter screen (AID 743084); conditions: MCF-7 aro ERE viability, CellTiter-Fluor, 24 h; series mostly up to 70.3 µM;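 note: cells stimulated with testosterone during compound exposure; nearly all actives have a fitted effect of over 55% in size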
[11] = qHTS assay to identify small molecule that activate the aryl hydrocarbon receptor (AhR) signaling pathway - cell viability counter screen (AID 743086); conditions: HepG2-AhR-luc viability, CellTiter-Fluor, 24 h; series mostly up to 70.3 µM;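 note: HepG2 liver cells carrying the AhR DRE luciferase reporter; nearly all actives have a fitted effect of over 45% in size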
Summary of the method: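 HepG2-AhR-luc (HG2L7.5c1) cells, 4000/well, treated 24 h at 37 C with compound; viability measured as CellTiter-Fluor fluorescence after 30 min in the same wells as the luciferase read.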

[12] = target: Peroxisome proliferator-activated receptor gamma (Homo sapiens) (UniProt P37231); assay: qHTS assay to identify small molecule agonists of the peroxisome proliferator-activated receptor gamma (PPARg) signaling pathway (AID 743094; active = well fitted activation curve with a large enough effect in the signal ratio in the repeat runs, not every such curve was filed as active; the % refers to the signal ratio); conditions: HEK293H PPARg-UAS-bla, beta-lactamase FRET ratio, 17 h; series mostly up to 57 µM
Peroxisome proliferator-activated receptor gamma (Homo sapiens), sequence (P37231 whole entry, looked up): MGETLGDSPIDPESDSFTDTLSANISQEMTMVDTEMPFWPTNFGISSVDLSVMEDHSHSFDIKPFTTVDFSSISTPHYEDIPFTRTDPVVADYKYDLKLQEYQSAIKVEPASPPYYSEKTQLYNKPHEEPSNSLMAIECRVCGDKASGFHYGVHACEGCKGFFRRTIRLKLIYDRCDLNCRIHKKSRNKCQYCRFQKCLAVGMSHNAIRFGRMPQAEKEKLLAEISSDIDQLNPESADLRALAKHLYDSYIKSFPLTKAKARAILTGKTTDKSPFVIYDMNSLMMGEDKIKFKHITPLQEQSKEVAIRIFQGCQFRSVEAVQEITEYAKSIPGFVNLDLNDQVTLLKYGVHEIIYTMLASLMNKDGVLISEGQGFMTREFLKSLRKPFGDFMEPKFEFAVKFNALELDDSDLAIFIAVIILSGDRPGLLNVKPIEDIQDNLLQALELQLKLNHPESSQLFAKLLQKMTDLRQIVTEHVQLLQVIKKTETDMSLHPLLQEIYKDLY
Summary of the method: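 HEK293H PPARg-bla cells, 5 h settle at 37C/5% CO2; compound (DMSO) 17 h, 37C; B/G FRET substrate 1 h RT; fluorescence intensity read-out. qHTS format.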

[13] = target: Peroxisome proliferator-activated receptor gamma (Homo sapiens) (UniProt P37231); assay: qHTS assay to identify small molecule antagonists of the peroxisome proliferator-activated receptor gamma (PPARg) signaling pathway (AID 743191; calls by dose curve; note: nearly all actives have a fitted effect of over 30% in size); conditions: HEK293H PPARg-UAS-bla, beta-lactamase ratio, antagonist, 17 h; series mostly up to 62.6 µM
Summary of the method: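 GeneBLAzer PPARg UAS-bla HEK293H cells, 5 h post-plating, exposed to compounds 17 h at 37C. LiveBLAzer B/G FRET substrate added for 1 h at room temperature; beta-lactamase reporter read by fluorescence intensity.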

[14] = qHTS assay to identify small molecule antagonists of the peroxisome proliferator-activated receptor gamma (PPARg) signaling pathway - cell viability counter screen (AID 743194); conditions: PPARg-bla HEK293H viability, CellTiter-Glo luminescence, 17 h, co-treated with 50 nM rosiglitazone; series mostly up to 62.6 µM; note: nearly all actives have a fitted effect of over 55% in size
Summary of the method: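 Cytotoxicity counter screen in PPARg-bla HEK293H cells, same wells as reporter assay. Compounds plus 50 nM rosiglitazone (final) for 17 h at 37 C, then viability read by CellTiter-Glo luminescence.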

[15] = qHTS assay for small molecule agonists of the antioxidant response element (ARE) signaling pathway - cell viability counter screen (AID 743203; calls by dose curve; note: nearly all actives have a fitted effect of over 55% in size); conditions: ARE-bla HepG2 viability, CellTiter-Glo luminescence, 16 h; series mostly up to 73.3 µM
Summary of the method: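 Luminescence read-out (CellTiter-Glo, 30 min at room temperature) measured cell viability in the same wells as the ARE beta-lactamase reporter. HepG2 ARE-bla cells were treated with compounds for 16 hrs at 37C/5% CO2.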

[16] = qHTS assay for small molecule activators of the heat shock response signaling pathway - cell viability counter screen (AID 743209); conditions: HSE-bla HeLa viability, CellTiter-Glo luminescence, 5 h; series mostly up to 62.6 µM; note: nearly all actives have a fitted effect of over 50% in size
Summary of the method: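 HSE-bla HeLa; 1500 cells/well; overnight 37 C, 5% CO2; compound 5 h 37 C; LiveBLAzer B/G substrate 2.5 h RT; CellTiter-Glo 30 min RT; luminescence.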

[17] = qHTS assay for small molecule activators of the heat shock response signaling pathway (AID 743210; active = well fitted activation curve with a large enough effect in the signal ratio in the repeat runs, with a control signal flat, not every such curve was filed as active; the % refers to the signal ratio;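 note: HeLa cells with beta-lactamase reporter driven by heat shock elements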); conditions: HeLa HSE-bla reporter, beta-lactamase ratio, 5 h; series mostly up to 62.6 µM
Summary of the method: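 Following overnight attachment, HSE-bla HeLa cells received test compounds for 5 h at 37 C; beta-lactamase activity was then detected via FRET substrate fluorescence.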

[18] = qHTS assay to identify small molecule agonists of the peroxisome proliferator-activated receptor delta (PPARd) signaling pathway - cell viability counter screen (AID 743211); conditions: PPARd-bla HEK293H viability, CellTiter-Glo luminescence, 17 h; series mostly up to 62.6 µM; note: nearly all actives have a fitted effect of over 55% in size
Summary of the method: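 Following 5 h plating at 37 C and 5% CO2, PPARd UAS-bla HEK293H cells took up test compounds for 17 h. Viability was quantified by luminescence 30 min after CellTiter-Glo addition at room temperature.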

[19] = target: Aryl hydrocarbon receptor (Homo sapiens) (UniProt P35869); assay: qHTS assay to identify small molecule that activate the aryl hydrocarbon receptor (AhR) signaling pathway (AID 743085); conditions: HepG2 AhR-luc (HG2L7.5c1), luciferase, 24 h; series mostly up to 70.3 µM;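 note: HG2L7.5c1 human HepG2 liver cells with stably integrated DRE-driven firefly reporter; nearly all actives have a fitted effect of over 15% in size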
Aryl hydrocarbon receptor (Homo sapiens), sequence (P35869 whole entry, looked up): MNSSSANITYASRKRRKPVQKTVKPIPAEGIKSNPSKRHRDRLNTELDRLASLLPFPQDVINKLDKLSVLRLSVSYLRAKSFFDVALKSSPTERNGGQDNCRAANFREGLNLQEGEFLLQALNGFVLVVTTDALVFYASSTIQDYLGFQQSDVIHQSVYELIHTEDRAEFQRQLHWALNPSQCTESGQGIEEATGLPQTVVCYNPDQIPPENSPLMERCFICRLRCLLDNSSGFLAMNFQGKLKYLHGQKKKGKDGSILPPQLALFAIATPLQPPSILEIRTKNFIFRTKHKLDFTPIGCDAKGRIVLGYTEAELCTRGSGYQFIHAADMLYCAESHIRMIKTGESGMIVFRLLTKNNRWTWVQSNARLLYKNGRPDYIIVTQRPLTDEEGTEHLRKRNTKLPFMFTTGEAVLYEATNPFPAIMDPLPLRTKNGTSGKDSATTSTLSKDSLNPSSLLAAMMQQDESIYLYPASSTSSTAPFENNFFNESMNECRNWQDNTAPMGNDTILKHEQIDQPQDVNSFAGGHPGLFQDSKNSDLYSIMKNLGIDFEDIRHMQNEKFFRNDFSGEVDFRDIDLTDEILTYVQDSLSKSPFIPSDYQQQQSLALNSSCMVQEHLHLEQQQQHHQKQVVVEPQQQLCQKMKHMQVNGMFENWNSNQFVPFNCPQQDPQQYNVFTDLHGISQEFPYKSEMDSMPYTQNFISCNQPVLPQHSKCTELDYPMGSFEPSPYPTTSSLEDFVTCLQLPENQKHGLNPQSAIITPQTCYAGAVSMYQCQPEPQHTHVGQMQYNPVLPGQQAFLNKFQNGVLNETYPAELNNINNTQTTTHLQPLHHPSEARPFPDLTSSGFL
Summary of the method: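 Measured in HG2L7.5c1 cells: CellTiter-Fluor signal (30 min incubation, 37C) for viability, then luciferase luminescence (30 min, room temperature). Compound contact time was 24 h at 37C, following a 5 h pre-incubation.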

[20] = qHTS assay for small molecule agonists of the antioxidant response element (ARE) signaling pathway (AID 743202; active = well fitted activation curve with a large enough effect in the signal ratio in the repeat runs, not every such curve was filed as active; the % refers to the signal ratio); conditions: HepG2 ARE-bla reporter, beta-lactamase FRET, 16 h; series mostly up to 73.3 µM
Summary of the method: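 HepG2 ARE-bla cells; 16 h treatment at 37 C; FRET-based beta-lactamase fluorescence read after 2 h substrate incubation at room temperature.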

Measured: Potency

CC1(C)CC(N)CC(C)(CN)C1 (stereo not given)
not listed: [19] | [20]
inactive: all other assays above

CC(C)OP(=O)(CP(=O)(OC(C)C)OC(C)C)OC(C)C
not listed: [3] | [12] | [20]
inactive: all other assays above

CC1(C)OC[C@@H]2O[C@@]3(C(=O)O)OC(C)(C)O[C@H]3[C@@H]2O1
not listed: [3] | [5] | [6] | [7] | [15] | [17]
inactive: all other assays above

O=C(O)c1ccc(C(=O)O)c(C(=O)O)c1
not listed: [4] | [20]
inactive: all other assays above

COc1ccc(C)cc1N
not listed: [12] | [19] | [20]
inactive: all other assays above

CCCCCC(=O)O
not listed: [12] | [13]
inactive: all other assays above

O=[N+]([O-])c1ccc2nc[nH]c2c1
not listed: [4] | [15] | [19] | [20]
inactive: all other assays above

CCNC(=S)NCC
inactive and 54.5 µM (active): [6]
not listed: [12] | [20]
inactive: all other assays above

O=C(O)Cn1c(=O)n(Cc2ccc(Br)cc2F)c(=O)c2ccc(Cl)cc21
not listed: [8] | [10] | [11] | [12] | [13]
inactive: all other assays above

CCO[Si](CCC#N)(OCC)OCC
not listed: [19] | [20]
inactive: all other assays above

CC(CCl)OP(=O)(OC(C)CCl)OC(C)CCl (stereo not given)
not listed: [1] | [2] | [12]
inactive: all other assays above

COc1ccc(OC)cc1
not listed: [1] | [2] | [4] | [12] | [15]
inactive: all other assays above

C[C@]12CC[C@@H]3c4ccc(O)cc4CC[C@H]3[C@@H]1C[C@@H](O)[C@@H]2O
not listed: [3] | [5] | [6] | [7] | [12]
inactive: all other assays above

O=C1c2ccccc2CCc2ccccc21
not listed: [3] | [5] | [6] | [7] | [12]
inactive: all other assays above

CN1C(=O)CC[C@H]1c1cccnc1
not listed: [1] | [2] | [3] | [5] | [6] | [7] | [20]
inactive: all other assays above

CCOC(=O)n1ccn(C)c1=S
not listed: [1] | [2] | [12]
inactive: all other assays above

CCCCCCCCCCN
not listed: [3] | [4] | [5] | [6] | [7] | [12] | [13] | [20]
inactive: all other assays above

CCO[Si](CCCN)(OCC)OCC
not listed: [1] | [2] | [12] | [19]
inactive: all other assays above

COc1ccc(CCC(C)=O)cc1
not listed: [3] | [5] | [6] | [7] | [12]
inactive: all other assays above

COC(=O)CCCC(=O)OC
inactive: [1] | [2] | [4] | [8] | [11] | [14] | [15] | [16] | [17] | [18]

c1ccc(Oc2ccccc2)cc1
not listed: [3] | [5] | [6] | [7] | [12] | [13]
inactive: all other assays above

CC(C)(C#N)c1cc(Cn2cncn2)cc(C(C)(C)C#N)c1
not listed: [1] | [2] | [3] | [5] | [6] | [7] | [9] | [15]
inactive: all other assays above
